Compound activity from PubChem.
Rows were chosen to be rich in hits. Some 6.5% of all compounds tested hit in one or more screens of this group.
VACV mCherry inh – inhibitors of vaccinia virus infection (mCherry reporter signal); Potency, µM (series often up to 36.5 µM), for inactives: at the highest dose activity change, negative = inhibition, actives largely listed as inhibitors; 310,000 compounds, 0.63% hits; Vaccinia virus mCherry reporter infection, fluorescence; AID 720579; calls by dose curve; tested in A549 cells; note: potency is the fitted concentration of half-maximal effect; nearly all actives have a fitted effect of over 35% in size
Vaccinia Venus – vaccinia inhibition (Venus reporter); AID 720580; Vaccinia virus Venus reporter expression, fluorescence; Potency, µM (series often up to 36.5 µM), for the others: top-dose activity change, negative = inhibition, hits mostly inhibitors; 330,000 compounds, 0.46% hits; calls by dose curve; tested in A549 cells; note: potency is the fitted concentration of half-maximal effect; nearly all actives have a fitted effect of over 30% in size
LASV entry inh – blocks Lassa virus binding to or entry into cells. Lassa virus pseudotype entry inhibition, cell reporter. Potency, µM (doses to about 37.9 µM), without a hit: top-dose activity change, negative = inhibition, most hits filed as inhibitors. 300,000 compounds, 1.2% hits. AID 540256; calls by dose curve; tested in HEK293 cells; note: potency is the fitted concentration of half-maximal effect; nearly all actives have a fitted effect of over 50% in size
FMDV antiviral – blocks foot and mouth disease virus | 410,000 compounds, 1.2% hits | Potency, µM (top dose mostly 57.9 µM), inactives show top-dose activity change, negative = inhibition, usual class: inhibitors | FMDV antiviral cell-based qHTS; calls by dose curve; tested in HEK293T cells; note: read-out not given here; potency is the fitted concentration of half-maximal effect; nearly all actives have a fitted effect of over 45% in size
MARV entry inh – inhibitors of Marburg virus binding or cell entry; Marburg virus pseudotyped entry inhibition, cell reporter; Potency, µM (top dose mostly 37.8 µM), for inactives: top-dose activity change, negative = inhibition, most hits filed as inhibitors; 300,000 compounds, 1.8% hits; calls by dose curve; tested in HEK293 cells; note: potency is the fitted concentration of half-maximal effect
HCMV inh – inhibitors of human cytomegalovirus | AID 1259415 | activity change, negative = inhibition, % at 57.5 µM | 410,000 compounds, 4.5% hits | HFF cells, HCMV-luciferase reporter, 72 h; stronger effect = lower value; in the data active = activity change below about -60%; inconclusive = no clear call, values can overlap the other calls; inactive = above about -39%
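Cell-based, HFFs, 1000 cells/well, 16 h 37C; cpds in DMSO + HCMV-luc, MOI 1 PFU/cell; 72 h 37C; OneGlo luminescence after 5 min RT; norm. to buffer vs Salinomycin 10uM.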
Starred values were filed as active, the others as inactive; i = inactive; ? = inconclusive; . = no result shown; [ ] = another dose, or the depositor's remark. % is set by controls: 0 for no effect and ±100 for the full control effect.

SMILES	VACV mCherry inh	Vaccinia Venus	LASV entry inh	FMDV antiviral	MARV entry inh	HCMV inh
O=C(/C=C/c1cccs1)NC(=S)NNC(=O)c1ccccc1O	?	-8%	?	-14%	?	-94*
CC(=O)N/C(=C\c1ccccc1)C(=O)OCC(=O)NC1CCCC1	i	-14%	4%	3%	11%	-16
C/C(CC(=O)Nc1ccc(F)cc1)=N\NC(=O)c1ccccn1	i	-10%	?	35%	3%	?
COc1ccc(/C(N)=N/OC(=O)c2ccco2)cc1	1%	4%	7.1µM*	-45%	?	79
Cc1ccc(Cl)c(OCC(=O)Nc2ccccc2C(=O)NC2CC2)c1	.	.	.	-23%	.	-100*
Cc1nn(CCCC(=O)Nc2cc(Oc3ccccc3)cc([N+](=O)[O-])c2)c(C)c1[N+](=O)[O-]	?	?	4%	0%	?	3
O=C(NCCS(=O)(=O)N1CCN(c2ccccc2)CC1)C12CC3CC(CC(C3)C1)C2	-20%	?	.	?	.	?
COc1cc(/C=C/CN2CCOc3ccc(C(O)c4cccnc4)cc3C2)ccc1O (stereo unspecified)	-14%	-7%	.	-16%	.	.
CCCCOc1ccc(CNC(=O)c2cnc3sc(N4CCCC4)nn3c2=O)cc1	-7%	-11%	-1%[46.1 µM]	-15%	.	-1
CC1CC(C)CN(CCCNC(=O)c2ccc(CS(=O)(=O)Cc3ccccc3F)o2)C1 (stereo unspecified)	.	-11%	-2%	6%	2%	-73*
CN1CCN(c2ccc(C(CC(N)=O)NC(=O)c3ccccc3)cc2[N+](=O)[O-])CC1 (stereo unspecified)	-2%	-4%	.	-16%	.	-62*
CN1/C(=C\C(=O)c2ccco2)C(C)(C)c2ccccc21	-17%	22%	?	?	-36%	-71*
COc1ccc(-c2csc(N(CCCN(C)C)C(=O)c3ccc(Br)cc3)n2)cc1	-5%	-11%	?	-14%	?	-62*
O=C1CCC[C@H]2[C@@H](Cc3ccccc3)[C@@H](NS(=O)(=O)c3ccc(-c4ccccc4)cc3)CC[C@]23CCCN13	.	.	.	.	.	-33
CCOc1ccc(N(C(=O)c2snc(C(N)=O)c2N)C(C(=O)NCC2CCCO2)c2ccco2)cc1 (stereo unspecified)	-8%	-4%	?	-6%	13µM*	-36
Cn1cc(/C=C/c2cc[n+](C)cc2)c2cc(Cl)ccc21	?	-3%	?	-16%	?	-102*
COc1cccc(N2CCN(C(=O)c3ccc(CSc4nc5ccncc5[nH]4)cc3)CC2)c1	-20%	-14%	?	-19%	-40%	-87*
COCCn1c(C)cc(C2=NNC(=Nc3ccccc3)SC2)c1C	-8%	-6%	?	-10%	-10%	16
Cc1cc(C)n(C(C)CC(=O)Nc2cccc(C#N)c2)n1 (stereo unspecified)	-2%	-4%	?	-15%	.	-9
Cc1ccc2c(c1)cc(CN(Cc1cccs1)C(=O)c1ccco1)c1nnnn12	.	.	16µM*	-23%	?	-28
CCOCCOC(=O)c1[nH]c2c(c1C)C(=O)CC(c1cc(OC)c(OC)c(OC)c1)C2 (stereo unspecified)	1%	-15%	-17%	28µM*	?	-62*
CC(C)(C(=O)O)c1ccc([C@@H](O)CCCN2CCC(C(O)(c3ccccc3)c3ccccc3)CC2)cc1	.	.	.	.	10%	.
CCOc1ccccc1NC(=O)CSc1nc2ccccc2c2nc(CCn3cncc3C)nn12	-26%	?	?	-28%	.	-65*
Cc1ccc(C(C(=O)NC2CCCCC2)N(C(=O)Cc2c[nH]c3ccccc23)c2ccccc2)o1 (stereo unspecified)	.	.	?	-24%	?	7
Cc1ncc2c(c1CNC(=O)c1cncs1)CCN(C(=O)c1cccc(-c3cccc(F)c3)c1)C2	i	0%	.	-4%	.	.
SMILES	VACV mCherry inh	Vaccinia Venus	LASV entry inh	FMDV antiviral	MARV entry inh	HCMV inh
Cn1c(=O)c2c(nc(NCc3ccco3)n2C)n(C)c1=O	i	-5%	17%	.	15%	16
CC(=O)N1c2ccc(S(=O)(=O)NCC3CCC(C(=O)Nc4ccc(C)cn4)CC3)cc2CC1C (stereo unspecified)	-24%	-16%	?	?	?	-62*
O=[N+]([O-])c1cccc2ccc(N3CCOCC3)nc12	?	-26%	21%[46.1 µM]	15%	-11%[46.1 µM]	16
Cc1ccc(F)c(NC(=O)/C(C#N)=C(\O)c2ccc(C(C)(C)C)cc2)c1	.	.	.	19%	.	-63*
N#CC(C#N)=NNc1ccc(OC(F)(F)F)cc1	-8%[60.7 µM]	-4%[60.7 µM]	.	?	.	.
C[C@@H]1C=CCCO[C@]12C(=O)Nc1ccc(O)cc12	.	.	.	.	10%[14.2 µM]	.
Cc1cc(C)c(C)c(S(=O)(=O)NCC(=O)NCC2CCCCC2)c1C	?	-3%	-12%[46.1 µM]	34%	?	-62*
O=C(Nc1ccccc1)c1ccc(-n2nncc2-c2ccccc2)cc1	4%	-14%	.	.	.	.
O=c1oc2ccccc2cc1-c1ccc(O)cc1	0%	-18%	-3%	25%	?	70
CCN(CC)c1ccc(/C=C2\SC(=O)N(C(C)C)C2=O)o1	i	40%	?	19%	11µM*	.
Cc1ccc(-n2c(COCC(=O)O)nc3cccnc32)cc1	2%	8%	13%[46.1 µM]	-5%	.	-4
C=CCNCCCCOc1cccc(Br)c1	-29%	-16%	-2%	-11%	13µM*	31
COc1cccc(NC(=O)c2cnc(SCC(=O)NCc3ccc4c(c3)OCO4)n(C)c2=O)c1	-10%	-10%	-11%	?	21%	-26
O=C(c1ccco1)N1CCN(C(=O)C2CCCc3c2[nH]c2ccc(Cl)cc32)CC1 (stereo unspecified)	?	-16%	4.5µM*	-13%	2.8µM*	-38
CC1=C/C(=N\NC(=S)Nc2cccnc2)CC(C)(C)C1	2%	-9%	-12%	0%	-7%[46.1 µM]	-72*
CCOC(=O)c1cnc(SCc2nc(N)nc(Nc3ccc(F)cc3)n2)nc1N	.	.	?	?	?	-96*
COc1ccc(-n2cc(C(=O)c3cc4ccccc4oc3=O)c(C(C)=O)n2)cc1	.	.	3%	13%	8%	-67*
COc1cc(CC(=O)Nc2cccc(S(=O)(=O)N(C)c3ccccc3)c2)cc(OC)c1OC	.	.	.	22µM*	.	?
Cc1ccc(S(=O)(=O)Nc2cc(Cl)c(O)c3ncccc23)cc1	?	?	?	-12%	?	-98*
S=C(NN=C(c1ccccc1)c1ccccn1)N(Cc1ccccn1)Cc1ccccn1	2.5µM*	?	?	-20%	0.63µM*	-97*
O=C(/C(=C/c1cccnc1)n1ccnc1)c1ccc(Cl)cc1Cl	.	.	.	?	.	15
OCCN1CCN(CCCN2c3ccccc3Sc3ccc(Cl)cc32)CC1	?	?	15µM*	-21%	5µM*	-8
O=C1c2ccccc2/C(=C\c2ccc(Br)nc2)N1c1ccccc1	.	.	.	.	.	12
